Experiment [1] can be described thus: Quantitative High-Throughput drug screen in 47 multiple myeloma cell lines against the NCATS MIPE library collection: KMS20_JCRB cell viability assay (AID 1918973). Note: nearly all actives have a fitted effect of over 45% in size. Put shortly:
(§1)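 Viability readout: CellTiter-Glo luminescence following 5 min room-temperature incubation with reagent. Prior exposure: 48 h, 37C, humidified 5% CO2, 500 cells per well.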

Experiment [2] in a line: Quantitative High-Throughput drug screen in 47 multiple myeloma cell lines against the NCATS MIPE library collection: KMS26_JCRB cell viability assay (AID 1918975). Note: nearly all actives have a fitted effect of over 45% in size. In short, it runs like this:
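Myeloma cells (500 per well) were exposed to MIPE 4.0 compounds by pin transfer and incubated 48 hours at 37C, 5% CO2. Viability was read as ATP by CellTiter-Glo luminescence, normalised to DMSO (100%) and media-only (0%) wells.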

Experiment [3] can be described thus: Quantitative High-Throughput drug screen in 47 multiple myeloma cell lines against the NCATS MIPE library collection: MMM1_PLB cell viability assay (AID 1918976). Note: nearly all actives have a fitted effect of over 35% in size. In short, it runs like this:
(§2)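 Inhibition of viability over 48 h was scored by ATP content (CellTiter-Glo) in 500-cell wells. Zero and full viability were defined by media-only and DMSO-only wells.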

Experiment [4] in a line: Quantitative High-Throughput drug screen in 47 multiple myeloma cell lines against the NCATS MIPE library collection: MOLP8_DSMZ cell viability assay (AID 1918977). Note: nearly all actives have a fitted effect of over 45% in size. In short, it runs like this:
as §2

The nature of experiment [5]: Quantitative High-Throughput drug screen in 47 multiple myeloma cell lines against the NCATS MIPE library collection: NCIH929_DSMZ cell viability assay (AID 1918978). Note: nearly all actives have a fitted effect of over 35% in size. In short, it runs like this:
as §2

A short description of experiment [6]: Quantitative High-Throughput drug screen in 47 multiple myeloma cell lines against the NCATS MIPE library collection: OCIMY1_PLB cell viability assay (AID 1918979). Note: nearly all actives have a fitted effect of over 35% in size. In short, it runs like this:
as §2

Experiment [7] can be described thus: Quantitative High-Throughput drug screen in 47 multiple myeloma cell lines against the NCATS MIPE library collection: MM1S_ATCC cell viability assay (AID 1918980). Note: nearly all actives have a fitted effect of over 45% in size. In short, it runs like this: as §2
Experiment [8] can be described thus: Quantitative High-Throughput drug screen in 47 multiple myeloma cell lines against the NCATS MIPE library collection: MM1R_ATCC cell viability assay (AID 1918981). Note: nearly all actives have a fitted effect of over 35% in size. Put shortly:
as §2

A short description of experiment [9]: Quantitative High-Throughput drug screen in 47 multiple myeloma cell lines against the NCATS MIPE library collection: LP1_DSMZ cell viability assay (AID 1918982). Note: nearly all actives have a fitted effect of over 35% in size. In short, it runs like this: as §2
Experiment [10] is described as follows: Quantitative High-Throughput drug screen in 47 multiple myeloma cell lines against the NCATS MIPE library collection: KMS28PE_JCRB cell viability assay (AID 1918983). Note: nearly all actives have a fitted effect of over 35% in size. In short, it runs like this:
as §2

Experiment [11] is described as follows: Quantitative High-Throughput drug screen in 47 multiple myeloma cell lines against the NCATS MIPE library collection: KMS34_JCRB cell viability assay (AID 1918985). Note: nearly all actives have a fitted effect of over 40% in size. Put shortly:
as §2

A short description of experiment [12]: Quantitative High-Throughput drug screen in 47 multiple myeloma cell lines against the NCATS MIPE library collection: U266_ATCC cell viability assay (AID 1919864). Note: nearly all actives have a fitted effect of over 35% in size. In short, it runs like this:
as §2

The nature of experiment [13]: Quantitative High-Throughput drug screen in 47 multiple myeloma cell lines against the NCATS MIPE library collection: XG6_PLB cell viability assay (AID 1919865). Note: nearly all actives have a fitted effect of over 40% in size. In short, it runs like this:
as §2

Experiment [14] in a line: Quantitative High-Throughput drug screen in 47 multiple myeloma cell lines against the NCATS MIPE library collection: KMS21BM_JCRB cell viability assay (AID 1918974). The following applies: ATP luminescence, 48 h; viability: at 45.8 µM (top of the series). Put shortly:
as §1

Experiment [15] can be described thus: Quantitative High-Throughput drug screen in 47 multiple myeloma cell lines against the NCATS MIPE library collection: OCIMY7_PLB cell viability assay (AID 1918987). Note: nearly all actives have a fitted effect of over 65% in size. The following applies: OCI-MY7 myeloma viability, CellTiter-Glo ATP, 48 h; viability (% of DMSO): at 45.8 µM (top of the series). In short, it runs like this:
as §2
A general note: Cellular ATP, detected with luciferase, serves as a proxy for viable cell number.

A short description of experiment [16]: Quantitative High-Throughput drug screen in 47 multiple myeloma cell lines against the NCATS MIPE library collection: L363_DSMZ cell viability assay (AID 1918984). Note: nearly all actives have a fitted effect of over 40% in size. The note with it: L363 myeloma viability, CellTiter-Glo ATP luminescence, 48 h; viability (% of control): at 45.8 µM (top of the series). In short, it runs like this: as §2
Experiment [17] can be described thus: Quantitative High-Throughput drug screen in 47 multiple myeloma cell lines against the NCATS MIPE library collection: OPM1_PLB cell viability assay (AID 1918989). Note: nearly all actives have a fitted effect of over 40% in size. In short, it runs like this: as §2
The nature of experiment [18]: Quantitative High-Throughput drug screen in 47 multiple myeloma cell lines against the NCATS MIPE library collection: SKMM1_PLB cell viability assay (AID 1919863). Note: nearly all actives have a fitted effect of over 35% in size. The following applies: SKMM1 myeloma viability, CellTiter-Glo ATP, 48 h; viability: stronger effect = lower value. In short, it runs like this:
as §2

Experiment [19] in a line: Quantitative High-Throughput drug screen in 47 multiple myeloma cell lines against the NCATS MIPE library collection: XG1_PLB cell viability assay (AID 1919866). Note: nearly all actives have a fitted effect of over 35% in size. Put shortly: as §2
Experiment [20] in a line: Quantitative High-Throughput drug screen in 47 multiple myeloma cell lines against the NCATS MIPE library collection: OCIMY5_PLB cell viability assay (AID 1918988). Note: nearly all actives have a fitted effect of over 65% in size. Put shortly: as §2

Inconclusive results are not listed. Values without a mark were called inactive. Active and inactive are the calls of the source. Calls come from the whole dose curve; as a rule, active = well fitted curve in the direction sought with a large enough effect; inconclusive = small, poorly fitted or top-dose-only effect, or another doubt; inactive = no such curve, though single readings can be large; an effect the other way counts as inactive or inconclusive.

The record followed here is PubChem BioAssay (NCATS).
Potency is the fitted concentration of half-maximal effect.

As to `CN1[C@H]2CC[C@H]1CC(OC(=O)c1c[nH]c3ccccc13)C2` (stereo not given in full), the Potency is 14.8 µM (active) in experiment [1]; 1.32 µM (active) in experiment [3]; 2.35 µM (active) in [4]; 18.7 µM (active) in experiment [5]; 20.9 µM (active) in [7]; 9.35 µM (active) in experiment [10]. In addition, the Potency is 10.5 µM (active) in [12] and 16.6 µM (active) in experiment [13]. The Potency entry in experiment [2], in experiment [6], in experiment [8], in experiment [9] and in [11] was “inactive” each time.

For `c1cc(OCCN2CCCCC2)cc(-c2n[nH]c3ccc(-c4ncn[nH]4)cc23)c1`, the Potency in experiment [1] is 18.7 µM (active); in experiment [14], 3.72 µM (active); in experiment [5], 8.33 µM (active); in experiment [7], 23.5 µM (active); in experiment [8], 26.4 µM (active); in [10], 16.6 µM (active). Besides, the Potency was 20.9 µM (active) in experiment [11], 5.26 µM (active) in experiment [15], 18.7 µM (active) in experiment [12] and 5.26 µM (active) in [13].

Regarding `O=C(c1ccc(C(=O)N2CCC(N3CCCC3)CC2)c(Nc2ccccc2)c1)N1CCC(N2CCCC2)CC1`, the Potency entry in experiment [1], in experiment [14], in [4], in experiment [5], in [6] and in experiment [8] was “inactive” throughout. Also, the Potency entry in experiment [9], in experiment [16], in experiment [17], in experiment [13] and in experiment [19] was “inactive” throughout. Besides, the Potency in experiment [18] was 6.62 µM (active).

Consider `COc1ccc2ccc(=O)oc2c1CC=C(C)C`, for which the Potency entry in experiment [1], in experiment [5] and in experiment [17] was “inactive” throughout. Besides, the Potency is 10.5 µM (active) in [2]; 16.6 µM (active) in experiment [3]; 8.33 µM (active) in experiment [4]; 23.5 µM (active) in experiment [6]; 2.96 µM (active) in experiment [7]; 13.2 µM (active) in experiment [8]. Besides, the Potency in [16] was 10.5 µM (active); in experiment [11], 13.2 µM (active); in experiment [20], 8.33 µM (active); in experiment [12], 13.2 µM (active).

As for `CN[C@@H]1CN(c2ccc3c(=O)c(C(=O)O)cn(-c4nccs4)c3n2)C[C@@H]1OC`, the Potency was 6.45 µM (active) in experiment [1]; 18.2 µM (active) in experiment [2]; 8.12 µM (active) in experiment [3]; 6.45 µM (active) in experiment [4]; 1.62 µM (active) in [5]; 0.257 µM (active) in experiment [7]. Moreover, the Potency in experiment [8] is 0.407 µM (active); in experiment [10], 18.2 µM (active); in [11], 5.12 µM (active); in [15], 5.75 µM (active); in experiment [20], 12.9 µM (active); in experiment [17] it was 14.4 µM (active). Besides, the Potency was 7.24 µM (active) in [18], 8.12 µM (active) in experiment [12], 1.62 µM (active) in experiment [13] and 7.24 µM (active) in [19]. Also, the Potency result in experiment [16] was “inactive”.

Turning to `CC(C)N(CCCNC(=O)Nc1ccc(C(C)(C)C)cc1)C[C@H]1O[C@@H](n2cc(Br)c3c(N)ncnc32)[C@H](O)[C@H]1O`, the Potency is 5.26 µM (active) in [1]; 26.4 µM (active) in [2]; 18.7 µM (active) in experiment [3]; 18.7 µM (active) in experiment [4]; 23.5 µM (active) in [5]; 20.9 µM (active) in [8]. Besides, the Potency in experiment [9] is 23.5 µM (active); in experiment [10], 14.8 µM (active); in [11] it was 20.9 µM (active); in experiment [17] it was 23.5 µM (active); in [12], 20.9 µM (active); in experiment [13] it was 20.9 µM (active). Further, the Potency in experiment [19] is 23.5 µM (active). Also, the Potency result in experiment [16] is “inactive”.

`OC(c1cc(C(F)(F)F)nc2c(C(F)(F)F)cccc12)C1CCCCN1` (stereo not given): the Potency in [1] is 10.5 µM (active); in [2], 29.6 µM (active); in experiment [3], 23.5 µM (active); in [4], 23.5 µM (active); in [5], 20.9 µM (active); in experiment [7] it was 20.9 µM (active). Besides, the Potency in [9] was 18.7 µM (active); in experiment [10], 26.4 µM (active); in experiment [15], 10.5 µM (active); in [20] it was 14.8 µM (active); in experiment [18], 23.5 µM (active); in experiment [12], 26.4 µM (active). Moreover, the Potency in experiment [13] was 26.4 µM (active); in [19] it was 14.8 µM (active).

Turning to `COc1ccc(-c2cc3nccn3c(Nc3ncccc3C(N)=O)n2)cc1OC`, the Potency in experiment [1] was 0.418 µM (active); in experiment [2], 10.5 µM (active); in experiment [3], 10.5 µM (active); in experiment [4] it was 3.72 µM (active); in experiment [5], 0.935 µM (active); in experiment [7] it was 14.8 µM (active). Moreover, the Potency in experiment [9] is 3.32 µM (active); in experiment [10], 5.9 µM (active); in experiment [15], 0.148 µM (active); in experiment [20], 3.32 µM (active); in [12] it was 16.6 µM (active); in experiment [13], 1.18 µM (active). In addition, the Potency in [19] was 1.05 µM (active). For the same molecule, the Potency entry in [6] is “inactive”. The viability in experiment [18] is 103%.

On to `CC(C)CN(C[C@@H](O)[C@H](Cc1ccccc1)NC(=O)O[C@H]1CO[C@H]2OCC[C@H]21)S(=O)(=O)c1ccc(N)cc1`, for which the Potency is 2.96 µM (active) in experiment [1]; 3.32 µM (active) in experiment [2]; 20.9 µM (active) in experiment [3]; 1.32 µM (active) in experiment [8]; 3.72 µM (active) in [9]; 20.9 µM (active) in experiment [10]. Moreover, the Potency in experiment [20] is 2.35 µM (active); in experiment [12], 1.32 µM (active); in experiment [13] it was 3.72 µM (active); in experiment [19], 16.6 µM (active). The Potency result in experiment [4], in experiment [6] and in [11] was “inactive” throughout.

In the case of `CCCCCOC(=O)Nc1nc(=O)n([C@@H]2O[C@H](C)[C@@H](O)C2O)cc1F` (stereo not given in full), the Potency entry in experiment [1], in [2], in experiment [3], in [4], in [6] and in experiment [8] was “inactive” each time. Also, the Potency result in [9], in experiment [10], in experiment [16], in [11], in [15] and in experiment [17] was “inactive” throughout. Further, in experiment [12], the Potency entry was “inactive”. Besides, the Potency was 3.32 µM (active) in experiment [13] and 18.7 µM (active) in experiment [19].

For the molecule `CCOC(=O)N1CCN([N+]([O-])=NOc2cc(ON=[N+]([O-])N3CCN(C(=O)OCC)CC3)c([N+](=O)[O-])cc2[N+](=O)[O-])CC1`, the Potency was 2.64 µM (active) in [1]; 2.35 µM (active) in experiment [2]; 6.62 µM (active) in experiment [3]; 2.35 µM (active) in [4]; 2.64 µM (active) in [5]; 7.43 µM (active) in [6]. In addition, the Potency in [7] was 9.35 µM (active); in experiment [8], 2.09 µM (active); in experiment [9], 33.2 µM (active); in [10], 5.9 µM (active); in [20], 2.35 µM (active); in experiment [17], 5.9 µM (active). For the same molecule, the Potency in experiment [18] and in experiment [13] was 4.69 µM (active) throughout.

The viability is a read-out of living cells in per cent, often relative to untreated cells.
